According to publication PMC5540273 (PLoS ONE, 2017):

Columns and labels:
Conditions in all cases: concentration: 1 μM, replicates: in singlicate; n = 1
CSF1R = system: CSF1R
CSK = system: CSK
CSNK1A1L = system: CSNK1A1L
CSNK1A1 = system: CSNK1A1
CSNK1D = system: CSNK1D
CSNK1E = system: CSNK1E
CSNK1G1 = system: CSNK1G1
CSNK1G2 = system: CSNK1G2
CSNK1G3 = system: CSNK1G3
CSNK2A1 = system: CSNK2A1
CSNK2A2 = system: CSNK2A2
CTK = system: T1, CTK
T1 construct: gene MATK

DAPK1 = system: DAPK1
DAPK2 = system: DAPK2
DAPK3 = system: DAPK3
DCAMKL1 = system: T2, DCAMKL1
T2 construct: gene DCLK1

DCAMKL2 = system: T3, DCAMKL2
T3 construct: gene DCLK2

DCAMKL3 = system: T4, DCAMKL3
T4 construct: gene DCLK3

DDR1 = system: DDR1
DDR2 = system: DDR2
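Also: KINOMEscan kinase panel screen.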

Row | Structure (SMILES) | %Inh (CSF1R) [%] | %Inh (CSK) [%] | %Inh (CSNK1A1L) [%] | %Inh (CSNK1A1) [%] | %Inh (CSNK1D) [%] | %Inh (CSNK1E) [%] | %Inh (CSNK1G1) [%] | %Inh (CSNK1G2) [%] | %Inh (CSNK1G3) [%] | %Inh (CSNK2A1) [%] | %Inh (CSNK2A2) [%] | %Inh (CTK) [%] | %Inh (DAPK1) [%] | %Inh (DAPK2) [%] | %Inh (DAPK3) [%] | %Inh (DCAMKL1) [%] | %Inh (DCAMKL2) [%] | %Inh (DCAMKL3) [%] | %Inh (DDR1) [%] | %Inh (DDR2) [%]
1 | Cl.c1ccc(Cn2cnc3cc(Nc4ncnc5ccccc45)ccc32)cc1 [GW272142] | 4 | 64 | 11 | 0 | 16 | 42 | 1 | 1 | 27 | 0 | 0 | 0 | 0 | 0 | 22 | 4 | 20 | 0 | 5 | 14
2 | COc1cc(OC)cc(-c2cc3cnc(N)nc3nc2NC(=O)NC(C)(C)C)c1 | 73 | 0 | 0 | 36 | 0 | 0 | 0 | 0 | 32 | 0 | 0 | 1 | 0 | 0 | 0 | 0 | 0 | 0 | 68 | 11
3 | CN(C)c1cc(-c2ccc3c(N)n[nH]c3c2)nc(N)n1 [GSK2219329] | 2 | 0 | 0 | 0 | 25 | 27 | 0 | 2 | 16 | 0 | 11 | 0 | 0 | 0 | 0 | 9 | 0 | 0 | 0 | 0
4 | Cc1cc(Nc2nc(-c3cccc(C)n3)nc3ccccc23)ccn1 [GW872411] | 0 | 0 | 0 | 0 | 35 | 31 | 3 | 0 | 0 | 0 | 5 | 18 | 0 | 0 | 1 | 26 | 0 | 0 | 0 | 0
5 | CC(C)(C)c1ccc(C(=O)Nc2cn3cc(-c4ccccc4)ccc3n2)cc1 | 0 | 0 | 0 | 0 | 0 | 28 | 0 | 8 | 20 | 15 | 75 | 0 | 9 | 0 | 0 | 33 | 0 | 21 | 4 | 28
6 | COc1cc2ncn(-c3cc(OCCCc4ccccc4)c(C(N)=O)s3)c2cc1OC [GSK205189] | 0 | 0 | 5 | 23 | 1 | 2 | 1 | 2 | 21 | 0 | 3 | 0 | 0 | 26 | 0 | 0 | 17 | 1 | 2 | 3
7 | CCC(=O)c1c(-c2ccccc2)c2cc(Cl)ccc2c(=O)n1Cc1cc(S(C)(=O)=O)n(CC(F)F)n1 | 10 | 73 | 0 | 0 | 0 | 1 | 0 | 7 | 0 | 0 | 0 | 0 | 0 | 0 | 0 | 19 | 0 | 1 | 18 | 10
8 | Nc1ncnc2c1ncn2-c1cccc(F)c1 [SKF-97560] | 20 | 0 | 0 | 16 | 26 | 0 | 0 | 13 | 0 | 28 | 0 | 22 | 0 | 0 | 8 | 0 | 11 | 0 | 18 | 30
9 | COc1ccc(Nc2nccc(N3CCC(NS(=O)(=O)c4ccc(NC(C)=O)cc4)C3)n2)cc1 (stereo not drawn) [GSK1379729] | 1 | 0 | 13 | 32 | 17 | 25 | 6 | 18 | 28 | 15 | 18 | 0 | 0 | 0 | 6 | 10 | 0 | 53 | 13 | 26
10 | Cc1ccccc1COc1cc(-n2cnc3cc(Cl)ccc32)sc1C(N)=O [GW813349] | 0 | 0 | 0 | 24 | 1 | 2 | 0 | 7 | 8 | 5 | 54 | 0 | 0 | 0 | 0 | 0 | 2 | 10 | 0 | 1
11 | CCS(=O)(=O)c1ccc(OC)c(Nc2ncc(-c3ccc(F)cc3)o2)c1.Cl [GW591947] | 0 | 0 | 0 | 0 | 18 | 40 | 13 | 0 | 8 | 0 | 17 | 0 | 0 | 0 | 15 | 9 | 0 | 6 | 0 | 4
12 | CCc1ccc(-c2ccc3c(c2)-c2nn(C)cc2S(=O)(=O)N3C)cc1 | 0 | 2 | 0 | 2 | 0 | 0 | 0 | 7 | 0 | 0 | 0 | 0 | 25 | 0 | 9 | 22 | 0 | 0 | 0 | 41
